# Most compounds without a hit are left out; they make up all but 1.9% or so of the library.
# GALR2 antag: antagonists of human galanin receptor 2 (GALR2) | AID 828 | O43603 | inhibition, % at 4 µM | 0.39% of 140,000 active | GALR2-expressing cells, antagonist mode; in the data active = inhibition above about 27%;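 also: cells stimulated with galanin 1-16 at roughly its EC80; 0% = agonist challenge control and 100% = basal control without agonist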
# S1P2 agonist: S1P2 (human) receptor agonism. 0.46% of 97,000 active. AID 729. O95136. S1P2-expressing cell line, agonist reporter read-out. activation, % at 4.5 µM; in the data active = activation above about 16%;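 also: 0% = vehicle low control and 100% = maximal reference agonist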
# FAK blocker: blocks human focal adhesion kinase activity. inhibition, %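 (tested at 7 µM)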. 0.84% of 97,000 active. AID 727. biochemical FAK kinase activity assay; in the data active = inhibition above about 19%;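 also: 0% = DMSO and 100% = reference compound high control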
# GALR2 agonist: GALR2 (human) receptor agonism | 0.48% of 140,000 active | activation, % (no concentration beside the values) | GALR2-expressing cells, agonist activation read-out | O43603; in the data active = activation above about 5%, passing the limit was not always enough;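 also: 0% = vehicle buffer wells and 100% = reference agonist at full effect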
# sdo1 growth: compounds rescuing growth of sdo1-depleted yeast, bone marrow failure model | S. cerevisiae sdo1-depleted JHY4D growth rescue, OD600 30 h; stronger effect = higher value; pdr5 snq2 efflux-pump mutant strain | z-score at 10 µM | 0.21% of 140,000 active | AID 817;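 active = z-score above 3 at both the 24 hr and the 30 hr optical density reads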;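 also: z-score against mean and SD of all compound wells on the same plate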
# S1P2 blocker: S1P2 (human) receptor antagonism. O95136. cell-based S1P2 antagonist assay, inhibition at 5 uM. inhibition, % at 5 µM. 0.21% of 97,000 active; in the data active = inhibition above about 45%;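 also: CRE beta-lactamase reporter cells expressing human S1P2 stimulated with S1P; 0% = agonist at EC80 alone and 100% = agonist plus reference antagonist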
# GALR2 ag confirm: GALR2 (human) agonism confirmed; shares compounds with GALR2 agonist; GALR2-expressing cells, agonist activation; activation, % at 5.6 µM; 10% of 460 active; AID 864; in the data active = activation above about 8.4%;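 also: 0% = buffer-only vehicle wells and 100% = full reference agonist response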
# BLA act counter: counter-screen for GALR2 agonists: beta-lactamase reporter activators. shares compounds with GALR2 agonist. CHO NFAT-bla reporter, beta-lactamase FRET activation. activation, % at 5.6 µM. 10% of 460 active. AID 865;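 active = activation above the screen-wide mean activation plus 3 SD, cut at about 8% in these data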;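 also: 0% = DMSO with PBS wells and 100% = thapsigargin positive control wells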
# An asterisk follows results filed as active; . = no result given.
SMILES,GALR2 antag,S1P2 agonist,FAK blocker,GALR2 agonist,sdo1 growth,S1P2 blocker,GALR2 ag confirm,BLA act counter
CC1(C)CC(=O)C2=C(C1)N(CCN1CCOCC1)C1=C(C(=O)CC(C)(C)C1)C2c1cccc(Cl)c1,0,6,-3,9,0.56,-8,2,3
CN(/N=C/c1ccc(O)cc1O)c1nc(-c2ccccc2)cc(-c2ccccc2)n1,-14,.,.,0,-1.4,.,.,.
CCOC(=S)SCC(=O)Nc1nc(-c2ccc(Br)cc2)cs1,8,.,.,16*,-0.8,.,5,-4
Cc1nc(-c2ccc(Br)cc2)ccc1C(=O)O,5,.,.,-1,-0.51,.,.,.
CCc1cccc2c(SC(C)C(=O)NCC3CCCO3)nc(-c3ccccc3)nc12 (stereo not given),5,-3,-1,-2,-0.55,11,.,.
CC1(C)CC(=O)C=C(Nc2ccc(S(N)(=O)=O)cc2)C1,7,-11,-2,41*,0.6,-13,-1,-2
CC1=C(C)CC(C(=O)NNC(=O)c2cccc(Cl)c2)C(C(=O)O)C1 (stereo not given),6,.,.,8.2*,-0.2,.,-1,-1
C=CCN(CC=C)c1cnn(-c2nc3ccccc3[nH]2)c(=O)c1Cl,11,-1,4,-3,-1.5,-11,.,.
COc1cc(C2=NOC(C(=O)NCc3cccs3)C2)cc(OC)c1OC (stereo not given),7,-1,-2,88*,1.5,-9,-1,-2
Clc1ccc(CCNc2nc3ccccc3s2)cc1,-1,-3,1,-3,-1.8,-1,.,.
O=C(C1CCN(S(=O)(=O)c2cccc3cccnc23)CC1)N1CCN(C2CCCC2)CC1,3,.,.,0,1.1,.,.,.
CCOC(=O)c1c(C)n(C)c2ccc(OCC(O)CN(CC)CC)cc12 (stereo not given),13,-5,2,-2,0.25,11,.,.
N#CCCN(C(=O)COc1ccc(Cl)cc1Cl)c1ccccc1,-6,.,.,-1,-1.2,.,.,.
COc1cc(/C=C/C(=O)OCC(=O)Nc2ccc3c(c2)OCCO3)ccc1OCC#N,-1,.,.,-1,-1.1,.,.,.
Cc1cc(=O)oc(C)c1C(=O)Nc1c(C)n(C)n(-c2ccccc2)c1=O,10,-4,1,-1,0.14,-2,.,.
CCOc1ccc(-c2nnc(NC3=NCCCCC3)o2)cc1,0,-5,0,17*,-0.22,-6,-1,-2
Cc1occc1-c1nnc(SCC(=O)Nc2nc(-c3ccccc3)cs2)o1,4,-8,-1,19*,0.25,-13,0,-1
CC(=O)NNC(=O)CCC(=O)Nc1ccccc1,-1,-5,6,17*,1.1,-17,-1,-2
CCN(CC)c1ccc2cc(-c3nc4ccccc4n3C)c(=O)oc2c1,43*,3,-3,10,0.53,69*,4,4
COc1cccc(C(C(=O)NC2CCCCC2)N(CC2CCCO2)C(=O)CNC(=O)c2ccco2)c1 (stereo not given),9,-4,-1,-2,0.14,-4,.,.
O=C(Oc1ccc(F)cc1C(=O)/C=C/c1cccs1)c1cccc([N+](=O)[O-])c1,11,-4,8,39*,-0.6,10,2,3
CCNC(=S)N(Cc1ccc2c(c1)OCO2)C1CC(=O)N(c2ccc(F)cc2)C1=O (stereo not given),1,-7,1,11,-0.86,-2,-1,-2
CCC(C)NC(=O)C1CCN(c2nc(C)cc(C)n2)CC1 (stereo not given),-12,-6,7,-1,0.89,15,.,.
COc1ccc(/C=N/NC(=O)C[n+]2ccccc2)c(OC)c1OC,7,.,.,-1,1.9,.,.,.
CC1=CC2=NC(=O)/C(=C\c3cc(C)n(-c4ccc(F)cc4)c3C)C(=N)N2O1,-11,.,.,12*,1.4,.,8,11*
Cc1cccc(C(=O)N=c2c(C#N)cc3c(=O)n4cccc(C)c4nc3n2Cc2ccco2)c1,-8,3,11,8,0.35,6,5,8.3*
